# Measured values as given in PubChem BioAssay.
# Where “and” joins values, the source holds several entries; their conditions need not be identical. Equal values may be shown once. Records with an inconclusive call do not appear. Calls of active or inactive are those of the source. Cut-off read from the data, not from the text of the source, unless noted: active = inhibition above about 80%; inactive = the rest.
# Columns and labels:
# [1] = viability loss in pontine glioma line – cell-based, SU-DIPG-XIII, MIPE5.0, CellTiter-Glo, qHTS, dose response (AID 1347064; cut-off not given, nearly all actives have AC50 up to about 23 µM); conditions: CellTiter-Glo ATP luminescence
# [2] = viability loss in pontine glioma line – cell-based, SU-DIPG-XXV, MIPE5.0, CellTiter-Glo, qHTS, dose response (AID 1347065; cut-off not given, nearly all actives have AC50 up to about 26 µM;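 note: cells exposed to compound for 48 hours before ATP readout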); conditions: CellTiter-Glo ATP luminescence
# [3] = growth inhibition, single agents and combos, LFS_MB_1R, cell-based, cisplatin or BGB combos, synergistic combos for chromothripsis tumors (AID 1671452); conditions: LFS_MB_1R medulloblastoma cells, stronger effect = higher value;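 note: cells exposed for 96 hours before readout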
# [4] = growth inhibition, single agents and combos, CRL2098, cell-based, BGB or cisplatin IC20 combos, synergistic combos for chromothripsis tumors (AID 1671454); conditions: CRL2098 osteosarcoma cells, drug combinations, stronger effect = higher value;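 note: cells exposed for 96 h before readout; 0% = vehicle DMSO and 100% = killing by high DMSO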
# [5] = growth inhibition, single agents and combos, HD-MB03, cell-based, BGB or cisplatin IC20 combos, synergistic combos for chromothripsis tumors (AID 1671455; in the data active = inhibition above about 83%;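 note: 0% = vehicle DMSO and 100% = high DMSO as cytotoxic control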); conditions: HD-MB03 medulloblastoma cells, stronger effect = higher value
# [6] = growth inhibition, single agents and combos, UWB1.289, cell-based, BGB or cisplatin combos, synergistic combos for chromothripsis tumors (AID 1671456); conditions: UWB1.289 ovarian carcinoma cells, stronger effect = higher value;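 note: cells exposed to compound for four days; 0% = vehicle DMSO and 100% = killing by high DMSO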
# [7] = growth inhibition, single agents and combos, LFS_MB_2R, cell-based, cisplatin combos, synergistic combos for chromothripsis tumors (AID 1671457); conditions: LFS_MB_2R medulloblastoma cells, stronger effect = higher value;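 note: cells exposed to compound for four days before readout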
# [8] = UWB1.289_BRCA1 ovarian cancer growth, cell-based, BGB or cisplatin combinations (AID 1671459); conditions: UWB1.289 BRCA1 ovarian carcinoma, drug combinations, stronger effect = higher value
# [9] = drug combination toxicity in non-malignant astrocytes – cell-based, BGB or cisplatin IC20 combos, cytotoxicity control for chromothriptic childhood tumor combination screen (AID 1671460); conditions: Human astrocytes, viability inhibition, drug combinations, at 0.5 µM, stronger effect = higher value;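 note: cells exposed to compounds for 96 hours before viability readout; 0% = vehicle and 100% = killing control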
# [10] = RCMB18 cell growth, single agent and combined, cisplatin and BGB IC40 combos (AID 1671462); conditions: RCMB18 medulloblastoma cells, stronger effect = higher value;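 note: cells exposed to compound for four days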
# [11] = CRL1545 cell growth, single agent and combined, cisplatin and BGB IC20 combos (AID 1671464); conditions: CRL1545 osteosarcoma cells, stronger effect = higher value;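 note: cells exposed to compound for 96 hours before readout; 0% = vehicle DMSO and 100% = high DMSO killing control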
# [12] = liver-stage malaria parasite load reduction – cell-based, known kinase inhibitor set, luminescence, hepatoma host viability (AID 624392; call rule not given here;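 note: infected cells incubated roughly two days before readout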); conditions: Plasmodium liver stage in hepatoma cells, luciferase luminescence, concentration not given here; liver cell % of control: measured here: host liver cell viability; parasite % of control: stronger effect = lower value
# [13] = target: Mitogen-activated protein kinase 7 (Homo sapiens) (UniProt Q13164); assay: Gal4-ERK5 driven luciferase induction – cell-based, HTS, primary screen (AID 1508626;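 active = luciferase signal above three times the same-plate solvent-only control wells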;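 note: luciferase driven by Gal4-ERK5 fusion binding five Gal4 sites before minimal TATA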); conditions: HeLa Gal4-ERK5 transactivation, 18 h, at 5 µM, stronger effect = higher value
# Mitogen-activated protein kinase 7 (Homo sapiens), sequence (Q13164 whole entry, looked up, the tested form may be a part): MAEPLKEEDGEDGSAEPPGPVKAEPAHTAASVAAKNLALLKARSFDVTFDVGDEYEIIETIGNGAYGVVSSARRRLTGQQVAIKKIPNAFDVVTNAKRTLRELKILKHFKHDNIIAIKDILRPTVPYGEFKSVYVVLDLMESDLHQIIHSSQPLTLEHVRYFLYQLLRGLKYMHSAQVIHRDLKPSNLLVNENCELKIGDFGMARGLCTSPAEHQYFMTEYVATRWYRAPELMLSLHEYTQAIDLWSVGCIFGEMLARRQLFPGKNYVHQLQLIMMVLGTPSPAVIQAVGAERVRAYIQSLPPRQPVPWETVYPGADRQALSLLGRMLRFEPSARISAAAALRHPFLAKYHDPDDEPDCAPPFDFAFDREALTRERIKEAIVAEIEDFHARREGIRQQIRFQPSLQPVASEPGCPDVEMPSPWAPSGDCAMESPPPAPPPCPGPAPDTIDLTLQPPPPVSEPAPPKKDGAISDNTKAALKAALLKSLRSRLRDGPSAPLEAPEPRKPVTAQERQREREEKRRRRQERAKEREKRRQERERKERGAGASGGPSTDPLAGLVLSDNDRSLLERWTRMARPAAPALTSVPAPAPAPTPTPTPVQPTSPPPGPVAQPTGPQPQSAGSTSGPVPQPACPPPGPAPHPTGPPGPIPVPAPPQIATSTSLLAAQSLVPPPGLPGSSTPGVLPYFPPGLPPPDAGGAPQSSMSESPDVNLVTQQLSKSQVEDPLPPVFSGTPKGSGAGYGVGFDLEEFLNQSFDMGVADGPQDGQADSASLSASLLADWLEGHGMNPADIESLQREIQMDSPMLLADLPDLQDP
# [14] = blockers of polyQ-driven CASP3 activation – cell-based (AID 1583); conditions: polyglutamine-induced caspase-3 activation, cell assay; stronger effect = higher value;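 tested at 10 µM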
# [15] = measured here: combination with BGB IC40, at 0.05 µM
# [16] = measured here: combination with cisplatin, at 0.5 µM
# [17] = measured here: combination with cisplatin, at 5 µM
# [18] = measured here: combination with BGB at IC20, at 0.5 µM
# [19] = measured here: combination with cisplatin at IC20, at 0.5 µM
# [20] = measured here: combo with BGB at IC20, at 0.5 µM
# [21] = measured here: combo with cisplatin at IC20, at 0.5 µM
# [22] = measured here: inhibition with BGB combination, at 0.05 µM
# [23] = measured here: inhibition with cisplatin combination, at 0.05 µM
# [24] = BGB combination, concentration series, at 5 µM
# [25] = cisplatin combination, concentration series, at 5 µM
# [26] = measured here: combo with BGB IC20
# [27] = measured here: combo with cisplatin IC20
# [28] = measured here: BGB IC40 combination, at 0.05 µM
# [29] = measured here: with BGB IC20 combination, at 0.5 µM
# [30] = measured here: with cisplatin IC20 combination, at 0.5 µM
compound,measurement,setting,value
O=c1ncccn1[C@@H]1O[C@H](CO)[C@@H](O)[C@H]1O,outcome,[1],inactive
same,outcome,[2],inactive
same,inhibition,[3]; at 0.5 µM,-27.9% (inactive)
same,inhibition,[3]; [15],-35.3%
same,inhibition,[3]; [16],-51%
same,inhibition,[3]; [17],-58.9%
same,inhibition,[4]; at 0.5 µM,-74.1% (inactive)
same,inhibition,[4]; [18],-48.3%
same,inhibition,[4]; [19],-120%
same,inhibition,[5]; at 0.5 µM,-21.4% (inactive)
same,inhibition,[5]; [20],-26.7%
same,inhibition,[5]; [21],-23%
same,inhibition,[6]; at 0.5 µM,-19.3% (inactive)
same,inhibition,[6]; [22],1.76%
same,inhibition,[6]; [23],-40%
same,inhibition,[7]; at 0.5 µM,-6.18% (inactive)
same,inhibition,[7]; [16],-23.5%
same,inhibition,[7]; [17],-12.7%
same,inhibition,[8]; [24],-30%
same,inhibition,[8]; at 0.5 µM,-19.1% (inactive)
same,inhibition,[8]; [25],-22.8%
same,inhibition,[9],-3.28% (inactive)
same,inhibition,[9]; [26],-9.39%
same,inhibition,[9]; [27],1.77%
same,inhibition,[10]; at 0.5 µM,-16.2% (inactive)
same,inhibition,"[10]; cisplatin combo, at 5 µM",-19.8%
same,inhibition,[10]; [28],3.99%
same,inhibition,[10]; [16],-35.7%
same,inhibition,"[10]; single agent, at 5 µM",-29.5%
same,inhibition,[11]; at 0.5 µM,-31.3% (inactive)
same,inhibition,[11]; [29],-27.5%
same,inhibition,[11]; [30],-35.4%
same,inhibition,"[11]; single agent, at 0.05 µM",-12.6%
same,inhibition,"[11]; single agent, at 5 µM",-36.3%
Cn1cc(C2=C(c3ccc(Cl)cc3Cl)C(=O)NC2=O)c2ccccc21,liver cell % of control,[12],105% and 92.9% and 90.2%
same,parasite % of control,[12],19.2% (inactive) and 24.2% (inactive) and 47.4% (inactive)
CCSC(=N)N,luciferase signal,[13],16 AU (inactive)
Oc1cc2c(cc1O)C(c1ccccc1)CNCC2 (stereo not drawn),luciferase signal,[13],44 AU (inactive)
N.N.O=C(O)C1(C(=O)O)CCC1.[Pt],inhibition,[14],-4.65%
same,inhibition,[3]; at 0.5 µM,-35.7% (inactive) and -31.6% (inactive)
same,inhibition,[3]; [15],-53% and -34.9%
same,inhibition,[3]; [16],-6.08% and -36.3%
same,inhibition,[3]; [17],-14.9% and -37.2%
same,inhibition,[4]; at 0.5 µM,-63.4% (inactive) and -87.5% (inactive)
same,inhibition,[4]; [18],-18.4% and -56.5%
same,inhibition,[4]; [19],-78.6% and -134%
same,inhibition,[5]; at 0.5 µM,-1.12% (inactive) and -17.2% (inactive)
same,inhibition,[5]; [20],0.288% and -20.6%
same,inhibition,[5]; [21],4.09% and -19.6%
same,inhibition,[6]; at 0.5 µM,-2.74% (inactive) and -5.32% (inactive)
same,inhibition,[6]; [22],42.2% and -5.66%
same,inhibition,[6]; [23],-17.5% and -30.7%
same,inhibition,[7]; at 0.5 µM,-25.7% (inactive) and -8.57% (inactive)
same,inhibition,[7]; [16],-29.8% and -25.9%
same,inhibition,[7]; [17],-19% and -16.7%
same,inhibition,[8]; [24],2.03% and 5.93%
same,inhibition,[8]; at 0.5 µM,-15.7% (inactive) and -7.62% (inactive)
same,inhibition,[8]; [25],29.9% and 24.6%
same,inhibition,[9],-6.9% (inactive) and 14.2% (inactive)
same,inhibition,[9]; [26],-5.7% and 11.6%
same,inhibition,[9]; [27],-6.14% and 19.2%
same,inhibition,[10]; at 0.5 µM,-27.3% (inactive) and -19.1% (inactive)
same,inhibition,"[10]; cisplatin combo, at 5 µM",-0.537% and -4.06%
same,inhibition,[10]; [28],-23.2% and -16.9%
same,inhibition,[10]; [16],-19.3% and -17.8%
same,inhibition,"[10]; single agent, at 5 µM",-46.1% and -19.1%
same,inhibition,[11]; at 0.5 µM,-31.3% (inactive) and -52.7% (inactive)
same,inhibition,[11]; [29],-4.25% and -43.2%
same,inhibition,[11]; [30],-44.9% and -60%
same,inhibition,"[11]; single agent, at 0.05 µM",-23.7% and -50.6%
same,inhibition,"[11]; single agent, at 5 µM",3.56% and 6.67%
O=C(Nc1ccncc1)c1cc([N+](=O)[O-])ccc1Cl,inhibition,[3]; at 0.5 µM,-23.9% (inactive)
same,inhibition,[3]; [15],-37.5%
same,inhibition,[3]; [16],-9.6%
same,inhibition,[3]; [17],54.5%
same,inhibition,[4]; at 0.5 µM,-65.5% (inactive)
same,inhibition,[4]; [18],-72.7%
same,inhibition,[4]; [19],-82.6%
same,inhibition,[5]; at 0.5 µM,-11.5% (inactive)
same,inhibition,[5]; [20],-10.4%
same,inhibition,[5]; [21],-13.5%
same,inhibition,[6]; at 0.5 µM,-6.23% (inactive)
same,inhibition,[6]; [22],-27.4%
same,inhibition,[6]; [23],-17%
same,inhibition,[7]; at 0.5 µM,-23.4% (inactive)
same,inhibition,[7]; [16],-14.6%
same,inhibition,[7]; [17],-37.5%
same,inhibition,[8]; [24],-19.1%
same,inhibition,[8]; at 0.5 µM,-17.7% (inactive)
same,inhibition,[8]; [25],-9.35%
same,inhibition,[9],-9.91% (inactive)
same,inhibition,[9]; [26],0.843%
same,inhibition,[9]; [27],-18.4%
same,inhibition,[10]; at 0.5 µM,-25.9% (inactive)
same,inhibition,"[10]; cisplatin combo, at 5 µM",23.7%
same,inhibition,[10]; [28],-24.6%
same,inhibition,[10]; [16],-52.5%
same,inhibition,"[10]; single agent, at 5 µM",-3.16%
same,inhibition,[11]; at 0.5 µM,6.35% (inactive)
same,inhibition,[11]; [29],-12.9%
same,inhibition,[11]; [30],14.6%
same,inhibition,"[11]; single agent, at 0.05 µM",-34.7%
same,inhibition,"[11]; single agent, at 5 µM",-4.08%
